# Laboratory results reported in ChEMBL document CHEMBL1961873, “Compounds: GSK PKIS; Assays: Nanosyn kinase panel” (2012).
# How the values were obtained:
# [1] = target: T1, Ephrin type-B receptor 2 (Homo sapiens) (UniProt P29323); conditions: at 1 µM
# T1 sequence (whole entry): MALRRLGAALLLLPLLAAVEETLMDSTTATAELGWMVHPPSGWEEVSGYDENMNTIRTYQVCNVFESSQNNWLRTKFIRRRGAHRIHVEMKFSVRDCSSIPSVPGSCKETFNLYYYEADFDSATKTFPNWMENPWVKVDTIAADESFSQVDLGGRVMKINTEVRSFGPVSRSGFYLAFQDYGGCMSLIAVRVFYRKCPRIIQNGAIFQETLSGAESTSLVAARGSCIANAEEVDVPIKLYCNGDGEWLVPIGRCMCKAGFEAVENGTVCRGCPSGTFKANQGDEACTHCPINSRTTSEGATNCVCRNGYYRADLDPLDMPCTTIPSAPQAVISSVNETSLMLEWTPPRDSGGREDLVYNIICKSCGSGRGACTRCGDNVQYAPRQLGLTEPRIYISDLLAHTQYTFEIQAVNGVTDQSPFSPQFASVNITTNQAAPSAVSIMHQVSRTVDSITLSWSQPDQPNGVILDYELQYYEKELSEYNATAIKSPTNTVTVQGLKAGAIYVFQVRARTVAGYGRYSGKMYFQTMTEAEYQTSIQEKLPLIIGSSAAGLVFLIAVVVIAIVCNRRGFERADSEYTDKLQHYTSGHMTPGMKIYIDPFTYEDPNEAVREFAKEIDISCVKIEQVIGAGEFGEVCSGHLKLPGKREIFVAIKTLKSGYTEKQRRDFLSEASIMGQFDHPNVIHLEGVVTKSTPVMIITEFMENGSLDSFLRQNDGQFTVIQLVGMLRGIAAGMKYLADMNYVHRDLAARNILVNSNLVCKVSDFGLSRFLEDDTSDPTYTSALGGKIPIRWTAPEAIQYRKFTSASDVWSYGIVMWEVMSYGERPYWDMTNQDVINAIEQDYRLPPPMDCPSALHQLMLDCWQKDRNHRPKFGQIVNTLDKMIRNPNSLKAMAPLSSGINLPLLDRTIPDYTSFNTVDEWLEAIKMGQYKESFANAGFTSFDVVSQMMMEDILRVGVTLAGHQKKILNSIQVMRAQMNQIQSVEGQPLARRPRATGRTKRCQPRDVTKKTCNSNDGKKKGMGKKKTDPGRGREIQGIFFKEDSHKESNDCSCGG
# [2] = target: T2, Ephrin type-B receptor 3 (Homo sapiens) (UniProt P54753); conditions: at 0.1 µM
# T2 sequence (whole entry): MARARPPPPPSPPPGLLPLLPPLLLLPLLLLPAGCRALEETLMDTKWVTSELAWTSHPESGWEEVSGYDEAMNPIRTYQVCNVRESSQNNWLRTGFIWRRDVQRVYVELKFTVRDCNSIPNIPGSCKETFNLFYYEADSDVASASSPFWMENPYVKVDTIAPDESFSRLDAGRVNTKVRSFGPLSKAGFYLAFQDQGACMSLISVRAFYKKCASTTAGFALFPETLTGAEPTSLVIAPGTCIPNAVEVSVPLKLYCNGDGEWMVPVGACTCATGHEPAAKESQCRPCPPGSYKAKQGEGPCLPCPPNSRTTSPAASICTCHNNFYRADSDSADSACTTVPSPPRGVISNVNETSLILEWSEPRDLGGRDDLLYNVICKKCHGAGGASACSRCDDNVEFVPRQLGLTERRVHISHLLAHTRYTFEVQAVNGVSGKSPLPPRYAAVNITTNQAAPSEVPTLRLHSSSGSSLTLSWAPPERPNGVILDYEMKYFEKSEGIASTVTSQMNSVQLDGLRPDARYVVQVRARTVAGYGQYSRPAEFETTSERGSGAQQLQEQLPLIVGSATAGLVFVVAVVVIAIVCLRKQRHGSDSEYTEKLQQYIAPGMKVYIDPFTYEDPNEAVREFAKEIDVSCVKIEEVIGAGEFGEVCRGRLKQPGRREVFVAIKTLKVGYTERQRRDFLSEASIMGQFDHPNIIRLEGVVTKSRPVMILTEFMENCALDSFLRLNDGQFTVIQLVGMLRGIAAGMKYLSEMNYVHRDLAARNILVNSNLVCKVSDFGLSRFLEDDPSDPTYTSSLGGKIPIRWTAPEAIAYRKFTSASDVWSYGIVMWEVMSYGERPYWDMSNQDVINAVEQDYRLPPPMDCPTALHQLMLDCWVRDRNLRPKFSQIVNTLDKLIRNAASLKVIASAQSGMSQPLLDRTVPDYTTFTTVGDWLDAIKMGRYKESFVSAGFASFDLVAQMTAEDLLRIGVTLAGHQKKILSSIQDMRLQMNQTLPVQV
# [3] = target: T2, Ephrin type-B receptor 3 (Homo sapiens); conditions: at 1 µM
# [4] = target: T3, Ephrin type-B receptor 4 (Homo sapiens) (UniProt P54760); conditions: at 0.1 µM
# T3 sequence (whole entry): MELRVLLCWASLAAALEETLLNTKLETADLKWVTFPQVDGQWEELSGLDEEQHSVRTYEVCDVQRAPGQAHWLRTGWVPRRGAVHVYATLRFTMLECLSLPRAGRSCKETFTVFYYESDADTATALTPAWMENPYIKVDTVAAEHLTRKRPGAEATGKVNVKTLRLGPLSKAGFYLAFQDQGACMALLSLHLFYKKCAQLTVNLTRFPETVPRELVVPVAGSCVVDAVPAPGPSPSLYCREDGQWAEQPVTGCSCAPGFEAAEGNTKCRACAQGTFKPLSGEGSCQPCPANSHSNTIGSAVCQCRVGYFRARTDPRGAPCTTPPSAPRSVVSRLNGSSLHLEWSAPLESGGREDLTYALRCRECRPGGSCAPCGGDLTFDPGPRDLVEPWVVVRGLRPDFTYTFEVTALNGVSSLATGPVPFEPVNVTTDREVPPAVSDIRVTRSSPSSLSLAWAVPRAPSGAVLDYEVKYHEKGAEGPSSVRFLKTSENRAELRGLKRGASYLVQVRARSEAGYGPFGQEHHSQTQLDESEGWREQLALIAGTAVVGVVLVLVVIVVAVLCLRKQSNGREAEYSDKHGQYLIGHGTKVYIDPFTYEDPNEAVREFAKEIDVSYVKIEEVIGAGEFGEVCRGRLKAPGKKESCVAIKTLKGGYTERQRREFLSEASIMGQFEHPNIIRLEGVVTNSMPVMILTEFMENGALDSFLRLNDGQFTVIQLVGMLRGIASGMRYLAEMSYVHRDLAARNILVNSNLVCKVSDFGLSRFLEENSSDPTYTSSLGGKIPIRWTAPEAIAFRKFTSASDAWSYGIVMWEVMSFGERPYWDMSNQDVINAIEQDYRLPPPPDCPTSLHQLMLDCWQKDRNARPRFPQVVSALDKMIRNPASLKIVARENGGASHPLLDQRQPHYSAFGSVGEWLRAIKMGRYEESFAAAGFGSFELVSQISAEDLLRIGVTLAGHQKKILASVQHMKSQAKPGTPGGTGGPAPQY
# [5] = target: T3, Ephrin type-B receptor 4 (Homo sapiens); conditions: at 1 µM
# [6] = target: Receptor tyrosine-protein kinase erbB-2 (Homo sapiens) (UniProt P04626); conditions: at 0.1 µM
# Chain of Receptor tyrosine-protein kinase erbB-2 (Homo sapiens) (P04626 whole entry): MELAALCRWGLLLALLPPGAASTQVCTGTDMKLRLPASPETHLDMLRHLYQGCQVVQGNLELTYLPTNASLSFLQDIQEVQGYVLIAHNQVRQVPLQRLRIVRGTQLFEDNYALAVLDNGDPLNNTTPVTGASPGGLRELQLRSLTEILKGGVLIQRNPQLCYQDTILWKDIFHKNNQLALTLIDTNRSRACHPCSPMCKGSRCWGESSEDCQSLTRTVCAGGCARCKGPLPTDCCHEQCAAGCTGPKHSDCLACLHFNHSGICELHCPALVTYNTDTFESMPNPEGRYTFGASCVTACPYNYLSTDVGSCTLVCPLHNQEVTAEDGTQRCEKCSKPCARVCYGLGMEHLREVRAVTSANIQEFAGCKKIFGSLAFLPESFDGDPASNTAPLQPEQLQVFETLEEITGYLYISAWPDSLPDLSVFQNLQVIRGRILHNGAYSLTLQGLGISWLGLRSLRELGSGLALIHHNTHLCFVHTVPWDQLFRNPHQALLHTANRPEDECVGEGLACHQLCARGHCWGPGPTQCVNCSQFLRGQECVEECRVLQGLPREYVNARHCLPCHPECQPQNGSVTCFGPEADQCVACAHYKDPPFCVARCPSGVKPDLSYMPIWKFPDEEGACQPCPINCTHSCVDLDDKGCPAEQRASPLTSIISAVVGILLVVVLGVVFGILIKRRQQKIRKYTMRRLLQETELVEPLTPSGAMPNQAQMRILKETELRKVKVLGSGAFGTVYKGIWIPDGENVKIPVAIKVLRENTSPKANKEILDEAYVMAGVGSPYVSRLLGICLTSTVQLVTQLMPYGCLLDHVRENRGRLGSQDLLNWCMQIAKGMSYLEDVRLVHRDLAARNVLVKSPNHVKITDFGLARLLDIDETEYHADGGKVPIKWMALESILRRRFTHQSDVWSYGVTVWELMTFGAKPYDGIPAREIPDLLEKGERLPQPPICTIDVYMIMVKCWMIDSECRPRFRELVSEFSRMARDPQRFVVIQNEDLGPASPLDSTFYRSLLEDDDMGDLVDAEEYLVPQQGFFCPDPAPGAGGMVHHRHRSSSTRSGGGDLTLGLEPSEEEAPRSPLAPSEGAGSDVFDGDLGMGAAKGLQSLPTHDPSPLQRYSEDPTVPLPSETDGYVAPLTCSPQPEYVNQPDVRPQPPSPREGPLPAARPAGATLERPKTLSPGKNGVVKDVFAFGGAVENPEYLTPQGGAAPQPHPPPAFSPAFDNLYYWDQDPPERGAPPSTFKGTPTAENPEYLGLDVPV
# [7] = target: Receptor tyrosine-protein kinase erbB-2 (Homo sapiens) (UniProt P04626); conditions: at 1 µM
# [8] = target: Receptor tyrosine-protein kinase erbB-4 (Homo sapiens) (UniProt Q15303); conditions: at 0.1 µM
# Chain of Receptor tyrosine-protein kinase erbB-4 (Homo sapiens) (Q15303 whole entry): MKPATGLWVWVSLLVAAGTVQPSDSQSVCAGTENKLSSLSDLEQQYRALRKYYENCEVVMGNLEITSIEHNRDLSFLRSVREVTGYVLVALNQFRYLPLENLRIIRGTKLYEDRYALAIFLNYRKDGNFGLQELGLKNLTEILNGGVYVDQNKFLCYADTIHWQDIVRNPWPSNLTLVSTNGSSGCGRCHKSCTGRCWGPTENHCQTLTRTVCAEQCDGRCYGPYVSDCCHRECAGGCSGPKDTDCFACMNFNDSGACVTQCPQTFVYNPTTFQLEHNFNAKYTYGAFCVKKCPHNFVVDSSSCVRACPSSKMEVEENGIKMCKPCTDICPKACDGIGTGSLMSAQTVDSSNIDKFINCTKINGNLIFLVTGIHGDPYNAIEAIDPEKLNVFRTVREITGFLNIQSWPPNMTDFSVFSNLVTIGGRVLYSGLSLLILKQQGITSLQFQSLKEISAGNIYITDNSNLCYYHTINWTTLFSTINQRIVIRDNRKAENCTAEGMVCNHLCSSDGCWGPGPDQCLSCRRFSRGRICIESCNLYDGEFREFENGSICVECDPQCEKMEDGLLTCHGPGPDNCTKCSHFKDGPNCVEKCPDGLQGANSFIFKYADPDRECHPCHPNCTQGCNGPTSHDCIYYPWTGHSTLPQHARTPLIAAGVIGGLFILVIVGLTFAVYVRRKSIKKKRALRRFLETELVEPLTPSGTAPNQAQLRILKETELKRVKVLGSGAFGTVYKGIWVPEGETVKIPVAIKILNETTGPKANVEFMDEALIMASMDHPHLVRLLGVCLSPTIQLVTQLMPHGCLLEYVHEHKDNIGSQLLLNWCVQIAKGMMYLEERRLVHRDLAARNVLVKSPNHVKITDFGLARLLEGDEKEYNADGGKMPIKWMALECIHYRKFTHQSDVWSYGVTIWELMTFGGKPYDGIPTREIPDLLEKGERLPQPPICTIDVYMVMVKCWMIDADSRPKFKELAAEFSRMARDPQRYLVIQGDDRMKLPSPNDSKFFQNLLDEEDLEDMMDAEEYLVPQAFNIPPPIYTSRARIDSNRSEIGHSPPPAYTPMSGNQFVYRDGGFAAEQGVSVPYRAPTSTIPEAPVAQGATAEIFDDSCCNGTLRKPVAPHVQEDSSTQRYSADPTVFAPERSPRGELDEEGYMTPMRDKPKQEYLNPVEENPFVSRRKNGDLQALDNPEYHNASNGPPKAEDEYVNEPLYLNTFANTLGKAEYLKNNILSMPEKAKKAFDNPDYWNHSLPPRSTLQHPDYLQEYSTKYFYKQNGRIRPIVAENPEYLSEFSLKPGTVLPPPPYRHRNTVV
# [9] = target: Receptor tyrosine-protein kinase erbB-4 (Homo sapiens) (UniProt Q15303); conditions: at 1 µM
# [10] = target: Tyrosine-protein kinase Fer (Homo sapiens) (UniProt P16591); conditions: at 0.1 µM
# [11] = target: Tyrosine-protein kinase Fer (Homo sapiens) (UniProt P16591); conditions: at 1 µM
# [12] = target: Tyrosine-protein kinase Fes/Fps (Homo sapiens) (UniProt P07332); conditions: at 0.1 µM
# [13] = target: Tyrosine-protein kinase Fes/Fps (Homo sapiens) (UniProt P07332); conditions: at 1 µM
# [14] = target: Fibroblast growth factor receptor 1 (Homo sapiens) (UniProt P11362); conditions: at 0.1 µM
# Chain of Fibroblast growth factor receptor 1 (Homo sapiens) (P11362 22-822 limits assumed): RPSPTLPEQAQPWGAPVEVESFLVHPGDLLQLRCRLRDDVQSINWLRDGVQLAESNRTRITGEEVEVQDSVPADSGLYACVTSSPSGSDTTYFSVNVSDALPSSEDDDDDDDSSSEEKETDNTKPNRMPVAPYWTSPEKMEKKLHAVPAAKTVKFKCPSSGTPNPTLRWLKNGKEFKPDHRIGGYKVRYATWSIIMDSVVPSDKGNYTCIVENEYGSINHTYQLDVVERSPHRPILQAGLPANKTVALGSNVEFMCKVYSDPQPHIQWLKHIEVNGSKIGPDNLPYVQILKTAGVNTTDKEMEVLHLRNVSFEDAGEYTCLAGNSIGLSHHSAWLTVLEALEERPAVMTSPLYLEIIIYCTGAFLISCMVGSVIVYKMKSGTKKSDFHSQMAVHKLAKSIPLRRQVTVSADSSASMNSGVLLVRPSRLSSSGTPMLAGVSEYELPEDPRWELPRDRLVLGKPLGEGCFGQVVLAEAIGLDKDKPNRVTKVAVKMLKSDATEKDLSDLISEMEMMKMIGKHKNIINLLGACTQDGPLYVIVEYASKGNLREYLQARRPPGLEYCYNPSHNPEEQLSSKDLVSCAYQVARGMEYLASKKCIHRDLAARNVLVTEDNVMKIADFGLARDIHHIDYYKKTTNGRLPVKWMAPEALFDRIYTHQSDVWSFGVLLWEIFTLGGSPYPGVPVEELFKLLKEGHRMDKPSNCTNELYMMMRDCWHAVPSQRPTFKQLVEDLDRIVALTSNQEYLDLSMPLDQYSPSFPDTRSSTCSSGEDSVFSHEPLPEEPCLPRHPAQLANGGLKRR
# [15] = target: Fibroblast growth factor receptor 1 (Homo sapiens) (UniProt P11362); conditions: at 1 µM
# [16] = target: Fibroblast growth factor receptor 2 (Homo sapiens) (UniProt P21802); conditions: at 0.1 µM
# Chain of Fibroblast growth factor receptor 2 (Homo sapiens) (P21802 22-821 limits assumed): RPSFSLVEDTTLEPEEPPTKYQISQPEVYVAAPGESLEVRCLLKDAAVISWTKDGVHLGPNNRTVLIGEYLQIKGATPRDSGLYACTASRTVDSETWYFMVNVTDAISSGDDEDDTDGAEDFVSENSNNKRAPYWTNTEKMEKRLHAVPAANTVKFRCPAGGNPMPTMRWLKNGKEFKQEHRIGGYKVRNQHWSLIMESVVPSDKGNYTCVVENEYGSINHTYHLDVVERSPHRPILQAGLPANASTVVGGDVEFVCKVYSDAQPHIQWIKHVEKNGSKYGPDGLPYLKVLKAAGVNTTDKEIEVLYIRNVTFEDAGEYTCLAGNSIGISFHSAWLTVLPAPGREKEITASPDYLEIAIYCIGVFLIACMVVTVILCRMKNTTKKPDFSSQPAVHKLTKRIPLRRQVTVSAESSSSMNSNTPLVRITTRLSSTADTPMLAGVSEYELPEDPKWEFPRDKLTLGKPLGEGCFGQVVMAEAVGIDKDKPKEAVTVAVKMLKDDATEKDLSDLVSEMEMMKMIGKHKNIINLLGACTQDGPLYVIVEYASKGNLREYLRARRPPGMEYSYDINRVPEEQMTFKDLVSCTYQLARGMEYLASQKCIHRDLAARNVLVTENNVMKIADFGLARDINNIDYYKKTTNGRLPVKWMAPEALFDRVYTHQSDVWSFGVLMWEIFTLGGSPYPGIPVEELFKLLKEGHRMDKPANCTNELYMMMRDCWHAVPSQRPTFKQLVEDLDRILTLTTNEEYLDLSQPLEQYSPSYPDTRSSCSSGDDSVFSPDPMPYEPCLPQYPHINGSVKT
# [17] = target: Fibroblast growth factor receptor 2 (Homo sapiens) (UniProt P21802); conditions: at 1 µM
# [18] = target: Fibroblast growth factor receptor 3 (Homo sapiens) (UniProt P22607); conditions: at 0.1 µM
# [19] = target: Fibroblast growth factor receptor 3 (Homo sapiens) (UniProt P22607); conditions: at 1 µM
# [20] = target: Fibroblast growth factor receptor 4 (Homo sapiens) (UniProt P22455); conditions: at 0.1 µM;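 further: values are mean percent inhibition of FGFR4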
# Chain of Fibroblast growth factor receptor 4 (Homo sapiens) (P22455 22-802 limits assumed): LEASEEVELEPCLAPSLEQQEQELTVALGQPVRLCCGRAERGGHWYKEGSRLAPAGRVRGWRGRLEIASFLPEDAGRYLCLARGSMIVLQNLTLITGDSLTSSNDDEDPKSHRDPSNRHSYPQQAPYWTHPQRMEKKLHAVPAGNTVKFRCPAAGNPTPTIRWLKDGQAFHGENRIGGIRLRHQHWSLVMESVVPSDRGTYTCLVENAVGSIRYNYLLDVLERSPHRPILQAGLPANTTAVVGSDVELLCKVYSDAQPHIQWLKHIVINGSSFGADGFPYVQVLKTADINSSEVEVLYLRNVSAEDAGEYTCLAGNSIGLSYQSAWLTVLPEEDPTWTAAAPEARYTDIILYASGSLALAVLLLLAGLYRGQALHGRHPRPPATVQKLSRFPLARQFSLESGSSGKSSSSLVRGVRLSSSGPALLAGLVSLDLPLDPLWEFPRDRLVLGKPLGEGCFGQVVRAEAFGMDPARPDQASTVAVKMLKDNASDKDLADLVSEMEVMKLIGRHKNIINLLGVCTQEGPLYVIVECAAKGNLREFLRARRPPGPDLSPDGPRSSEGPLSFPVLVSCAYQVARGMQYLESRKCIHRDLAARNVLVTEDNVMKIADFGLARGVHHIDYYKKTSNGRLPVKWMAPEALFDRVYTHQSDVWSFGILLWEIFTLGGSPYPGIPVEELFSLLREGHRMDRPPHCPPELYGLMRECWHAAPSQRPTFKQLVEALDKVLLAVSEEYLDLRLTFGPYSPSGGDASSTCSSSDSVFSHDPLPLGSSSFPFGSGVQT
Structure (SMILES),inhibition [1],inhibition [2],inhibition [3],inhibition [4],inhibition [5],inhibition [6],inhibition [7],inhibition [8],inhibition [9],inhibition [10],inhibition [11],inhibition [12],inhibition [13],inhibition [14],inhibition [15],inhibition [16],inhibition [17],inhibition [18],inhibition [19],inhibition [20]
CN(c1ccc(NC(=O)Nc2c(Cl)cccc2Cl)cc1)c1ccnc(Nc2cccc(CS(C)(=O)=O)c2)n1,27.3%,2.02%,4.62%,2.86%,8.72%,1.88%,7.2%,11.2%,17.1%,51.9%,77.2%,11.1%,22.5%,6.14%,-0.4%,3.91%,13.4%,0.14%,5.59%,2.62%
CCN(CC)Cc1ccc(Nc2nccc(-c3cnn4ncccc34)n2)cc1,27.2%,-0.97%,0.55%,1.62%,8.4%,3.58%,3.96%,1.52%,5.17%,3.88%,15.5%,5.99%,28%,1.77%,11.6%,4.18%,8.8%,2.66%,5.35%,-1.71%
COc1ccc(C2=C(N3CCc4ccccc43)C(=O)NC2=O)cc1,11.3%,3.73%,6.05%,3.74%,4.2%,4.12%,2.07%,8.75%,12.9%,5.39%,4.91%,3.03%,5.04%,4.17%,8.02%,4.11%,6.4%,8.71%,8.26%,2.43%
NS(=O)(=O)c1ccc(Nc2cc(-c3ccc(O)c(F)c3)n[nH]2)cc1,-1.29%,-8.08%,-5.11%,-0.68%,-0.49%,-5.39%,-4.29%,,-6.22%,5.83%,14.1%,-3.61%,-0.97%,-2.91%,8.63%,-4.17%,9.61%,1.11%,8.58%,1.23%
COc1cc2ncn(-c3cc(OCc4ccccc4C(F)(F)F)c(C(C)=O)s3)c2cc1OC,9%,3.62%,3.29%,0.64%,3.47%,3.47%,4.43%,6.91%,9.68%,2.43%,7.96%,2.84%,2.74%,2.64%,2.73%,3.27%,9.16%,2.58%,6.41%,-0.33%
Cc1ccc(C(=O)NC(C)C)cc1-c1ccc(C(=O)NCC2CC2)cc1,0.35%,-7.05%,-4.82%,-0.32%,-2.91%,-5.52%,-4.79%,,,-1.9%,-1.61%,-2.77%,-3%,-5.37%,-2.8%,-4.22%,-3.57%,-4.95%,-3.57%,1.18%
Nc1nccc(-c2c(-c3ccc(F)cc3)ncn2C2CCC(O)CC2)n1 (stereo not given),35.9%,1.08%,32.1%,2.5%,14.7%,-3.17%,4.64%,6.79%,45.9%,5.39%,19.8%,-2.78%,-2.56%,0.56%,11.3%,-2.57%,1.23%,-0.35%,1.39%,2.77%
C[C@@H](Oc1cc(-n2cnc3ccc(OCC4CCN(C)CC4)cc32)sc1C(N)=O)c1ccccc1Cl,8.25%,2.8%,6.12%,5.24%,3.86%,41.4%,4.61%,9.63%,13.1%,1.28%,7.17%,4.96%,7.97%,5.32%,14%,9.46%,12.5%,11.2%,8.71%,3.93%
NS(=O)(=O)c1ccc(N/N=C2\C(=O)Nc3ccc(C(=O)NCCCn4ccnc4)cc32)cc1,13.3%,5.75%,4.37%,1.61%,5.27%,4.39%,5.69%,8.45%,14.6%,,,2.9%,3.18%,1.31%,4.32%,3.11%,8.85%,4.75%,5.37%,-9.93%
CS(=O)(=O)CCNCc1ccc(-c2ccc3ncnc(Nc4ccc(OCc5ccccc5)c(Br)c4)c3c2)o1,6.61%,-1.4%,-0.23%,-1.9%,-0.22%,10.8%,73.5%,42.6%,79.8%,2.74%,4.54%,2.7%,1.88%,-3.67%,4.36%,1.07%,4.45%,0.3%,1.62%,-4.71%
O=C(Nc1n[nH]c2nc(-c3ccc(O)cc3)c(Br)cc12)C1CC1,37.8%,9.61%,5.92%,7.91%,28.8%,2.58%,4.82%,14.9%,22%,3.43%,7.42%,3.04%,3.83%,7.1%,21.4%,7.18%,17.9%,8.23%,12.5%,0.04%
CN1CCN(CCCNc2nc3ccc(Oc4ccc(NC(=O)Nc5cc(C(F)(F)F)ccc5F)cc4)cc3[nH]2)CC1,58.8%,-3.09%,-6.41%,-1.44%,16.4%,-2.7%,-2.07%,3.38%,2.56%,3.88%,3.71%,1.57%,1.53%,-4.14%,0.63%,-1.49%,1.51%,-0.95%,-0.55%,-2.64%
CNC(=O)c1cncc(/C=C/c2c(C)cccc2C)c1,65.9%,-1%,2.29%,7.98%,45.7%,-0.21%,1.84%,-1.45%,2.45%,1.13%,3.37%,-0.51%,-0.68%,-3.96%,-3.96%,-3.46%,-2.09%,-2.67%,-3.86%,-4.63%
Fc1ccc(-c2nc3n(c2-c2ccncc2)CCS3)cc1,7.66%,2.13%,-1.28%,-0.26%,-2.49%,4.16%,1.23%,9.02%,10%,2.18%,2.81%,2.58%,2.75%,-4.07%,1.42%,-0.33%,1.72%,2.38%,0.09%,-6.29%
COc1cc2ncn(-c3cc(OCc4cccs4)c(C(N)=O)s3)c2cc1OC,20.8%,-3.17%,-3.49%,-2.89%,-2.46%,5.9%,12.5%,1.73%,6.6%,5.05%,12.9%,1.87%,1.21%,-3.02%,7.33%,1.75%,15.3%,1.72%,12.4%,-0.52%
